Laboratory results published in PubChem BioAssay (Tox21).
Records with an inconclusive call do not appear. Active and inactive are the calls of the source. Unless noted, calls come from the whole dose curve; as a rule, active = well fitted curve in the direction sought with a large enough effect in the repeat runs; inconclusive = weak or mixed curves; inactive = no such curve, though single readings can be large; an effect the other way counts as inactive or inconclusive.

Legend:
[1] = qHTS assay to identify small molecule antagonists of the estrogen related receptor (ERR) signaling pathway from Tox21 library - cell viability counter screen (AID 1224834); note: nearly all actives have a fitted effect of over 30% in size; note: potency is the fitted concentration of half-maximal effect
Summary of the method: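 ERR reporter cells were plated 6 h before compound addition, then exposed to test compounds in DMSO for 17.5 h at 37 C. Viability was read as CellTiter-Fluor fluorescence after a 30-minute incubation at 37 C.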

[2] = target: Luciferin 4-monooxygenase (Photinus pyralis) (UniProt P08659); experiment: qHTS assay to identify small molecule inhibitors of firefly luciferase (AID 1224835); note: nearly all actives have a fitted effect of over 25% in size; note: potency is the fitted concentration of half-maximal effect; for activity change, negative = inhibition: series mostly up to about 120 µM
Summary of the method: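 Inhibition of purified Photinus luciferase is measured by luminescence. Substrate levels (D-luciferin, ATP) sit at their KM values. Each compound is tested in a concentration series.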

[3] = qHTS assay to identify small molecule antagonists of the constitutive androstane receptor (CAR) signaling pathway - cell viability counter screen (AID 1224837); note: nearly all actives have a fitted effect of over 45% in size; note: potency is the fitted concentration of half-maximal effect; for activity change, negative = cytotoxicity: series mostly up to about 92 µM
Summary of the method: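 HepG2 cells stably expressing hCAR and a CYP2B6-2.2kb reporter were plated and pre-incubated 4 hr at 37 C/5% CO2, then given compounds at 15 concentrations plus 50 nM CITCO (final). After 23 hr, viability was read by CellTiter-Fluor fluorescence.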

[4] = qHTS assay to identify small molecule antagonists of the estrogen related receptor signaling pathway with the pleiotropic PPARgamma coactivator (PGC) from Tox21 10K library - cell viability counter screen (AID 1224840; active = well fitted cell-killing curve with a large enough effect in the repeat runs, not every such curve was filed as active; note: nearly all actives have a fitted effect of over 40% in size; note: potency is the fitted concentration of half-maximal effect)
Summary of the method: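 PGC/ERR cells were seeded at 2,000 cells/well and left 6 hours at 37 C/5% CO2 before pin-tool addition of compounds in DMSO. After 17.5 hours at 37 C, CellTiter-Fluor was added and fluorescence read 30 minutes later.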

[5] = qHTS assay to identify small molecule agonists of the hypoxia (HIF-1) signaling pathway - cell viability counter screen (AID 1224844; calls by dose curve; note: nearly all actives have a fitted effect of over 50% in size; note: potency is the fitted concentration of half-maximal effect)
Summary of the method: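 HRE-bla ME-180 cells in medium with 0.5% dialyzed FBS were preincubated 5 hrs at 37C, exposed to compounds for 17 hrs, then viability was read as CellTiter-Glo luminescence after 30 min at room temperature, in the reporter wells.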

[6] = qHTS assay to identify small molecule agonists of H2AX (AID 1224845; active = well fitted activation curve with a large enough effect in the signal ratio in the repeat runs, not every such curve was filed as active; the % refers to the signal ratio)
Summary of the method: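 Phospho-H2AX Ser139 measured by HTRF (ex 320 nm; em 665 and 620 nm) after 24 hr antibody incubation. Compounds, 15 concentrations, 0.76% DMSO, were applied to CHO-K1 cells for 3hr at 37C before lysis.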

[7] = target: Nuclear receptor subfamily 1 group I member 3 (Homo sapiens) (UniProt Q14994); experiment: qHTS assay to identify small molecule antagonists of the constitutive androstane receptor (CAR) signaling pathway (AID 1224838); note: nearly all actives have a fitted effect of over 40% in size; note: potency is the fitted concentration of half-maximal effect
Summary of the method: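 HepG2 cells stably co-transfected with hCAR and a CYP2B6-2.2kb luciferase reporter were seeded 4 h before compound addition at 15 concentrations. Cells were stimulated with 50 nM CITCO (final) for 24 h at 37 C; luciferase luminescence was then read.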

[8] = qHTS assay to identify small molecule antagonists of the estrogen related receptor signaling pathway with the pleiotropic PPARgamma coactivator (PGC) from Tox21 10K library (AID 1224841; call rule not given here; note: actives are mostly falling curves and most rising ones were filed inactive; nearly all actives have a fitted effect of over 50% in size; note: potency is the fitted concentration of half-maximal effect; for activity, negative = inhibition: series mostly up to about 92 µM)
Summary of the method: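 PGC/ERR reporter cells were seeded at 2,000 cells/well and held 6 hours at 37 C/5% CO2 before pin-tool addition of compounds in DMSO. After 18 hours at 37 C, One-Glo was added and luminescence read after 30 minutes at room temperature.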

[9] = qHTS assay to identify small molecule agonists of the estrogen related receptor signaling pathway with the pleiotropic PPARgamma coactivator (PGC) from Tox21 10K library (AID 1224842); note: nearly all actives have a fitted effect of over 15% in size
Summary of the method: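 Luminescence from One-Glo (30 min, room temperature) measured after PGC/ERR cells had 18 h at 37 C with pinned compound (23 nL in DMSO). Cells had been seeded at 2,000 per well and pre-incubated 6 h.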

[10] = target: Thyrotropin receptor (Homo sapiens) (UniProt P16473); experiment: qHTS assay to identify small molecule agonists of the thyroid stimulating hormone receptor (TSHR) signaling pathway (AID 1224843; calls by dose curve; note: nearly all actives have a fitted effect of over 45% in size)
Summary of the method: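 Screening of the Tox21 10K collection used HEK293 cells engineered with TSHR at 800 cells per well. After a 30-min room-temperature compound exposure, HTRF cAMP reagents were added and fluorescence recorded 1 h later.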

[11] = target: Nuclear receptor subfamily 1 group I member 3 (Homo sapiens) (UniProt Q14994); experiment: qHTS assay to identify small molecule agonists of the constitutive androstane receptor (CAR) signaling pathway (AID 1224839); note: nearly all actives have a fitted effect of over 15% in size; note: potency is the fitted concentration of half-maximal effect;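 for activation: HepG2 cells stably carrying human CAR and a CYP2B6 luciferase reporter; series mostly up to about 92 µM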
Summary of the method: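 In this screen, CAR-driven CYP2B6 promoter activity is measured by luminescence in HepG2-CYP2B6-hCAR cells after 24 h with test compounds and 0.75 uM PK11195 (final concentration).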

[12] = qHTS assay to identify small molecule agonists of the hypoxia (HIF-1) signaling pathway (AID 1224846; active = well fitted activation curve with a large enough effect in the signal ratio in the repeat runs, not every such curve was filed as active; the % refers to the signal ratio)
Summary of the method: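 HRE-bla ME-180 cells (beta-lactamase reporter under hypoxia response element) were plated at 2,000 cells/well in medium with 0.5% dialyzed FBS, rested 5 hrs, then given compounds in DMSO for 17 hrs at 37C, 5% CO2. Reporter induction was read with CCF4-AM FRET substrate.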

[13] = qHTS assay to identify small molecule agonists of the constitutive androstane receptor (CAR) signaling pathway - cell viability counter screen (AID 1224836); note: nearly all actives have a fitted effect of over 45% in size; note: potency is the fitted concentration of half-maximal effect; for viability change, negative = cytotoxic: series mostly up to about 92 µM
Summary of the method: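 Compound titrations (15 concentrations) went onto HepG2-CYP2B6-hCAR cells 4 h after seeding, alongside PK11195 at a final 0.75 uM; a 23 h, 37 C/5% CO2 incubation preceded CellTiter-Fluor viability measurement.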
% is set by controls: 0 for no effect and ±100 for the full control effect.

Nuclear receptor subfamily 1 group I member 3 (Homo sapiens), sequence (Q14994 whole entry, looked up): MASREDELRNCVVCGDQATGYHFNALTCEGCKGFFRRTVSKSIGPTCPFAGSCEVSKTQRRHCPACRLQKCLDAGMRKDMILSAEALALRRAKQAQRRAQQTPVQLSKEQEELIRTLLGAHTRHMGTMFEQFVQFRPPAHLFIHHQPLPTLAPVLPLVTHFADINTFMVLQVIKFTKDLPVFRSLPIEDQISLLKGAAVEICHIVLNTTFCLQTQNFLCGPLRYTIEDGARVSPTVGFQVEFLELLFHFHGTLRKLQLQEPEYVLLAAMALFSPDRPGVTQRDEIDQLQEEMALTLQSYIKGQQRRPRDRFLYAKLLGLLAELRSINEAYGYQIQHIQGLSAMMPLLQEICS
Thyrotropin receptor (Homo sapiens), sequence (P16473 whole entry, looked up): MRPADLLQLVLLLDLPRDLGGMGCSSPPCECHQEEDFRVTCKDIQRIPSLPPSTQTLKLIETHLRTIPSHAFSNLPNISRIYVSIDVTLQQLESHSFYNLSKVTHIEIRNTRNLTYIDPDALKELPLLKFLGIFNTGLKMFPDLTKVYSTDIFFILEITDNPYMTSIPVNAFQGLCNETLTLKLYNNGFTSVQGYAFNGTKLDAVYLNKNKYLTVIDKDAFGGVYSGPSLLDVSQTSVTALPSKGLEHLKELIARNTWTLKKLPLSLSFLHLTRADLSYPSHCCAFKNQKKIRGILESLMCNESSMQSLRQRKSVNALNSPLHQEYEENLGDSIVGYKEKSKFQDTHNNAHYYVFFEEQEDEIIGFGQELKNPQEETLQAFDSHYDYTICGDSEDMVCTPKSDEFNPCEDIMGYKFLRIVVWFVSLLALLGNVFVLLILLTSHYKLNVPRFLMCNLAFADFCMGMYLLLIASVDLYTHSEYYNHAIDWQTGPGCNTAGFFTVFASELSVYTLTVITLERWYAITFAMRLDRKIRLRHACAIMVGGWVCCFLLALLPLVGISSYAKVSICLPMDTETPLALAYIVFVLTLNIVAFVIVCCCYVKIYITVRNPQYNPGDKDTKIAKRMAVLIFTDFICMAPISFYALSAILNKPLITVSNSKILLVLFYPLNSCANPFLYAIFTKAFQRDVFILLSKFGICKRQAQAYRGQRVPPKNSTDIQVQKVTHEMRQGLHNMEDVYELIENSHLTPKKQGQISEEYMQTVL
Luciferin 4-monooxygenase (Photinus pyralis), sequence (P08659 whole entry, looked up): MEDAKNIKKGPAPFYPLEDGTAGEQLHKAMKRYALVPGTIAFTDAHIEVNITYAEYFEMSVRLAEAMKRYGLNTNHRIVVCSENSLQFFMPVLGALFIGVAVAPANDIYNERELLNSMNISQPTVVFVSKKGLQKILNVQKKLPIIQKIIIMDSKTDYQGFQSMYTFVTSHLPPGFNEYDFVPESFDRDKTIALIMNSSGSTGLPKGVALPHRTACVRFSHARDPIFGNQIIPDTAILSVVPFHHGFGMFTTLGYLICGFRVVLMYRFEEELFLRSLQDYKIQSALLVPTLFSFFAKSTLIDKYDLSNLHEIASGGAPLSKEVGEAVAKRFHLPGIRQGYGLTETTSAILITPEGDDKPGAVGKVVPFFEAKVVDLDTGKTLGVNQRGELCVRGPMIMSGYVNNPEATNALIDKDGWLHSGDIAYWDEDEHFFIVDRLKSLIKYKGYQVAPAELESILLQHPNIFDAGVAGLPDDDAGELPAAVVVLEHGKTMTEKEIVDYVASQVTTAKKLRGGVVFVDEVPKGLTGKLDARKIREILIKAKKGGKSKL

c1ccc(-c2nc3ccccc3[nH]2)cc1
inactive: Potency [1] | Potency [3] | Potency [4] | Potency [5] | Potency [6]
active: Potency [2] 5.64 µM

c1ccc(-c2ccc(C(c3ccccc3)n3ccnc3)cc2)cc1 (configuration not stated)
inactive: Potency [2] | Potency [3] | Potency [7] | Potency [4] | Potency [9] | Potency [10] | Potency [5]
active: Potency [1] 33.5 µM | Potency [8] 29.8 µM

CC/C=C(\C)C=O
inactive: Potency [1] | Potency [2] | Potency [3] | Potency [7] | Potency [11] | Potency [4] | Potency [9] | Potency [10] | Potency [5] | Potency [6] | Potency [12]

CN(C)CCOc1ccc(/C(=C(/CCCl)c2ccccc2)c2ccccc2)cc1
active: Potency [1] 51 µM | Potency [4] 57.2 µM | Potency [5] 40.9 µM
inactive: Potency [2] | Potency [11] | Potency [9] | Potency [10]

CCN(CC)c1ccc2c(c1)Oc1cc(N(CC)CC)ccc1C21OC(=O)c2ccccc21
active: Potency [1] 6.68 µM | Potency [2] 13.8 µM | Potency [3] 4.73 µM | Potency [4] 8.41 µM
inactive: Potency [7] | Potency [11] | Potency [12]

CC(O)(c1ccc(Cl)cc1)c1ccc(Cl)cc1
inactive: Potency [2] | Potency [7] | Potency [9]
active: Potency [1] 61.1 µM | Potency [11] 15.4 µM

C=Cc1ccncc1
inactive: Potency [1] | Potency [13] | Potency [3] | Potency [7] | Potency [11] | Potency [4] | Potency [8] | Potency [9] | Potency [10] | Potency [5] | Potency [6] | Potency [12]

Nc1c(Br)cc([N+](=O)[O-])cc1Br
active: Potency [8] 54.5 µM
inactive: Potency [1] | Potency [2] | Potency [3] | Potency [7] | Potency [11] | Potency [4] | Potency [9] | Potency [5] | Potency [6] | Potency [12]

CC(C)(C)c1cc(CCC(=O)OCCSCCOC(=O)CCc2cc(C(C)(C)C)c(O)c(C(C)(C)C)c2)cc(C(C)(C)C)c1O
inactive: Potency [1] | Potency [2] | Potency [3] | Potency [7] | Potency [11] | Potency [4] | Potency [9] | Potency [10] | Potency [5] | Potency [6]

CN(C[C@@H](CC[N+]12CCC(C3CCCCC3)(CC1)CC2)c1ccc(Cl)c(Cl)c1)C(=O)c1cc(C(F)(F)F)cc(C(F)(F)F)c1
active: Potency [1] 48.6 µM | Potency [7] 54.5 µM | Potency [4] 30.6 µM | Potency [5] 19.5 µM
inactive: Potency [2] | Potency [11] | Potency [8] | Potency [6]

CCc1cccc(C)c1N(C(=O)C(=O)O)C(C)COC (configuration not stated)
inactive: Potency [1] | Potency [2] | Potency [3] | Potency [7] | Potency [11] | Potency [4] | Potency [10] | Potency [5] | Potency [6] | Potency [12]

O=C(O)CN(CCCN(CC(=O)O)CC(=O)O)CC(=O)O
inactive: viability change, negative = cytotoxic [1] 11.6% [at 19 µM] | activity change, negative = inhibition [2] 0.284% [at 23.6 µM] | activity, negative = inhibition [7] -21.7% [at 19 µM] | activation [11] -1.05% [at 19 µM] | viability change, negative = cytotoxic [4] -3.45% [at 19 µM] | activation [10] -0.184% [at 19 µM] | activity change, negative = cytotoxicity [5] -18% [at 15.8 µM] | activation (H2AX phosphorylation) [6] 1.1% [at 31.6 µM] | activation [12] 1.13% [at 15.8 µM]

N#Cc1ccc(C/C(=N/NC(=O)Nc2ccc(OC(F)(F)F)cc2)c2cccc(C(F)(F)F)c2)cc1
inactive: Potency [1] | Potency [2] | Potency [3] | Potency [7] | Potency [11] | Potency [4] | Potency [10] | Potency [6]

C/C(=N\[Si](C)(C)C)O[Si](C)(C)C
inactive: Potency [1] | Potency [2] | Potency [3] | Potency [7] | Potency [11] | Potency [4] | Potency [5] | Potency [6] | Potency [12]

CCOC(=O)OC(=O)OCC
inactive: Potency [2] | Potency [13] | Potency [3] | Potency [7] | Potency [11] | Potency [4] | Potency [10] | Potency [5] | Potency [6] | Potency [12]

Brc1cc(Br)cc(Br)c1
inactive: Potency [2] | Potency [13] | Potency [3] | Potency [11] | Potency [4] | Potency [8] | Potency [9] | Potency [10] | Potency [5] | Potency [12]

CCCCCCCCSCc1cc(C)c(O)c(CSCCCCCCCC)c1
inactive: Potency [2] | Potency [13] | Potency [3] | Potency [7] | Potency [11] | Potency [4] | Potency [8] | Potency [9] | Potency [10] | Potency [5] | Potency [6] | Potency [12]

O=C1Cc2ccccc2C1
inactive: Potency [2]

CCCCCCCC1CCC(=O)O1 (configuration not stated)
inactive: Potency [2]

CN1CCN(c2ccccc2/C=C2\SCCN(c3ccc(Cl)c(Cl)c3)C2=O)CC1
active: Potency [13] 43.3 µM | Potency [3] 24.3 µM | Potency [4] 48.6 µM | Potency [5] 49 µM
inactive: Potency [2] | Potency [7] | Potency [11] | Potency [9]

C=Cc1ccc(O)c(OC)c1
inactive: Potency [2] | Potency [13] | Potency [3] | Potency [7] | Potency [11] | Potency [4] | Potency [10] | Potency [5] | Potency [12]

CCC(C)(C)c1ccc(CC(C)CN2C[C@@H](C)O[C@@H](C)C2)cc1 (some centres not stated)
inactive: Potency [2] | Potency [13] | Potency [3] | Potency [7] | Potency [11] | Potency [4] | Potency [8] | Potency [9]
active: Potency [5] 23.9 µM

CCNc1nc(NC(C)(C)C)nc(OC)n1
inactive: Potency [2] | Potency [13] | Potency [3] | Potency [7] | Potency [4] | Potency [10] | Potency [5] | Potency [6] | Potency [12]
active: Potency [11] 30.6 µM

NC(=O)c1ccccc1Cl
inactive: Potency [2] | Potency [13] | Potency [3] | Potency [7] | Potency [11] | Potency [4] | Potency [9] | Potency [5] | Potency [6] | Potency [12]

Cc1c[nH]c(=O)[nH]c1=O
inactive: Potency [2] | Potency [13] | Potency [3] | Potency [4] | Potency [8] | Potency [9] | Potency [10] | Potency [5] | Potency [6] | Potency [12]
